Laboratory results published in PubChem BioAssay AID2391 (Southern Research Specialized Biocontainment Screening …, 2010).
The campaign covered roughly 310,000 compounds. About 410 (0.13%) were called active. Not shown: some 2% with an inconclusive outcome. How the calls were made is not given here. The list is a sample of the results. Potency and affinity values are given separately.

Assay: inhibition of RSV-induced cytopathic effect – HEp-2 cells, primary 10 µM value included (AID 2391)
Details: at 10 µM, hits give high values

CPE inhibition, inactive:
CSc1ccccc1OCc1cc(C(=O)N(C)Cc2cc(C)[nH]n2)no1 4.8%, Cc1ccc(CN(C)C(=O)c2cc(COc3ccc(F)cc3Cl)on2)o1 6.3%, Cc1ccc(S(=O)(=O)NCCC(=O)NCc2ccccn2)cc1 -1.85%, O=C(O)c1cccc(CN2C(=O)c3ccccc3C2=O)c1 2.88%, O=[N+]([O-])c1ccccc1S(=O)(=O)Nc1ccc(-c2ccc(N3CCCC3)nn2)cc1 -1.43%, O=[N+]([O-])c1ccc(S(=O)(=O)Nc2cccc(-c3ccc(N4CCOCC4)nn3)c2)cc1 38.2%, O=[N+]([O-])c1ccccc1S(=O)(=O)Nc1ccc(-c2ccc(N3CCOCC3)nn2)cc1 -1.46%, O=[N+]([O-])c1ccc(S(=O)(=O)Nc2cccc(-c3ccc(N4CCCC4)nn3)c2)cc1 22.4%, COc1ccc([N+](=O)[O-])cc1NC(=O)Cn1ccsc1=N 4.59%, O=C(Nc1cccc(Cl)c1)c1ccc(NCCCN2CCOCC2)c([N+](=O)[O-])c1 5.44%, O=C(NCc1cccnc1)Nc1ccc(Br)cc1Cl 1.28%, COc1ccc(N2CCN(C(=O)CCc3cc(OC)c(OC)c(OC)c3)CC2)cc1 1.91%, Cc1cc(NCCCO)n2nc(-c3cccs3)cc2n1 9%, CN(C)CCCNc1cc(-c2ccccc2)nc2cc(-c3cccc(F)c3)nn12 -1.34%, Cc1cc(NCCCn2ccnc2)n2nc(-c3ccc(F)cc3)cc2n1 -1.16%, COCCNc1cc(C)nc2cc(-c3ccc(C)cc3)nn12 2.67%, Cc1nc2cc(NC(=O)N(C)c3ccc4ccccc4c3)ccc2o1 12.7%, CCOCCCn1c(SCC(=O)Nc2ccc(NC(C)=O)cc2)nc2ccccc2c1=O 0.96%, CC(=O)c1c(C)[nH]c(C(=O)OCC(=O)Nc2cccc(S(=O)(=O)N(C)C)c2)c1C 6.22%, CCN(CC)C1=N/C(=C\c2ccco2)C(=O)N1c1ccccc1 2.62%, CCSC1=N/C(=C\c2ccccc2)C(=O)N1c1ccc(OC)cc1 2.7%, CN(C(=O)CCCN1C(=O)c2ccccc2C1=O)C1CCCCC1 2.46%, COc1ccc(CNC(=O)Nc2cc(C)ccc2C)cc1 2.36%, O=C1CCC([N+](=O)[O-])C(c2ccc(Cl)c([N+](=O)[O-])c2)N1 (configuration not stated) -2.01%, O=C1CCSc2ccc(Cl)cc2N1Cc1ccccc1 1.94%, O=C1CCSc2ccc(Cl)cc2N1Cc1ccc(Cl)cc1 45.3%, Cc1ccc(S(=O)(=O)CCC(=O)Nc2sccc2C#N)cc1 0.59%, COC(=O)Cc1ccc(NC(=S)N2CCN(c3ccc(OC)cc3)CC2)cc1 13.6%, COc1ccc2nc(NC(=O)c3ccccc3F)sc2c1 3.79%, COc1ccc2nc(NC(=O)c3ccccc3C(=O)O)sc2c1 1.92%, Cc1ccc(S(=O)(=O)N2[C@@H](c3ccc(F)cc3)C(C(=O)O)=CC[C@H]2c2cccc(Cl)c2)cc1 1.86%, CCc1cc(S(=O)(=O)N2CCN(C(=O)c3ccco3)CC2)ccc1OC 3.94%, C=CCN(Cc1nc(-c2cc(OC)ccc2OC)oc1C)C1CCS(=O)(=O)C1 (configuration not stated) -0.75%, Fc1ccccc1C1c2[nH]c3ccccc3c2CCN1Cc1cccn1-c1ncccn1 (configuration not stated) 16.6%, CCOc1ccc(C2c3[nH]c4ccccc4c3CCN2Cc2cccn2-c2ncccn2)cc1 (configuration not stated) 43.1%, CC(C)(C)c1ccc(-c2nc(C#N)c(NCc3cccnc3)o2)cc1 0.34%, COc1ccc(C(C)(C)C)cc1NC(=O)c1ccc[n+]([O-])c1 0.85%, O=C(NCc1ccccc1)c1ccc[n+]([O-])c1 0.02%, CC(=O)C1=C(O)C(=O)N(c2nccs2)C1c1ccc(F)cc1 (configuration not stated) 1.72%, O=c1/c(=C\c2ccc(F)cc2)sc2n1CCCN=2 0.07%, Cc1cccnc1Nc1nc(-c2ccc(F)cc2)cs1 14.5%, CCCCN(C)C(=O)c1cc2cc3ccc(OC)cc3nc2o1 12.1%, Cc1ccc2cc3cc(C(=O)N4CCCCCC4)oc3nc2c1 58.9%, COc1ccc2cc3cc(C(=O)N4CCCC(C)C4)oc3nc2c1 (configuration not stated) -0.12%, COc1ccc2cc3cc(C(=O)N4CCCCCC4)oc3nc2c1 5.67%, Cc1ccc2cc3cc(C(=O)NC4CCCCC4)oc3nc2c1 4.34%, CCCCN(CC)C(=O)c1cc2cc3ccc(OC)cc3nc2o1 20.6%, COc1ccc(/C=N/N=C2/NC(=O)C(CC(=O)O)S2)cc1OCc1ccc(Cl)cc1Cl (configuration not stated) 1.42%, CCOc1cc(/C=N/N=C2/NC(=O)C(CC(=O)O)S2)ccc1OCc1ccc(Cl)cc1 (configuration not stated) 2%, CC(C)NC(=O)CCNC(=O)c1ccc(F)cc1 0.45%, CCCCCCC(C)n1[nH]c(=O)c2c(C)cc(C)nc21 (configuration not stated) 6.56%, O=C(NC1=NCCS1)c1cc(-c2cccnc2)nc2ccccc12 3.02%, COCCNC(=O)COC(=O)c1cc(-c2ccc(OC)cc2)nc2ccccc12 2.44%, O=C(Nc1ncccn1)c1cc(-c2cccc(Br)c2)nc2ccccc12 10.3%, COCCCNC(=O)c1cc(-c2cccnc2)nc2ccccc12 1.57%, O=C(NC1=NCCS1)c1cc(-c2ccc(F)cc2)nc2ccccc12 8.35%, COc1cccc(-c2cc(C(=O)Nc3ccncc3)c3ccccc3n2)c1 18.1%, Cc1ccc2nc(SCc3cn4cccnc4n3)[nH]c2c1 0.92%, CC(C(=O)Nc1cccc([N+](=O)[O-])c1)n1nnc2ccccc21 (configuration not stated) -0.02%, CCC1Sc2ccc(S(=O)(=O)CCC(=O)Nc3c(Cl)cc(OC)cc3OC)cc2NC1=O (configuration not stated) 12.2%, Cc1ccc(N2CCN(C(=O)NC3CCCCC3)CC2C)cc1 (configuration not stated) 3.66%, COc1ccc(NC(=O)NCCCN2CCN(c3ccccc3F)CC2)cc1 -2.01%, CCOc1ccc(C(=O)CN2C(=O)NC3(CCCCCC3)C2=O)cc1 1.63%, COc1cc2c(cc1OC)C(C)N(C(=O)/C=C/c1cc(OC)c(OC)c(OC)c1)CC2 (configuration not stated) 1.08%, COc1cc2c(cc1OC)C(C)N(C(=O)c1ccc(C)o1)CC2 (configuration not stated) 3.08%, COc1cc2c(cc1OC)C(C)N(C(C)=O)CC2 (configuration not stated) -1.08%, COc1cc2c(cc1OC)C(C)N(C(=O)c1ccc(Br)o1)CC2 (configuration not stated) 4.76%, Cc1ccc(NC(=O)c2c(F)cccc2Cl)cc1S(=O)(=O)N1CCOCC1 2.31%, CCOc1ccc(NC(=O)CC2C(=O)N(c3ccc(OC)cc3)C(=S)N2Cc2ccccn2)cc1 (configuration not stated) -1.46%, COc1ccc(N2C(=O)C(CC(=O)Nc3ccccc3)N(Cc3ccccn3)C2=S)cc1 (configuration not stated) 4.08%, CCOc1ccc(NC(=O)CC2C(=O)N(c3ccccc3)C(=O)N2Cc2ccccn2)cc1 (configuration not stated) 3.73%, CCOc1ccc(NC(=O)CC2C(=O)N(c3ccccc3)C(=S)N2Cc2ccccn2)cc1 (configuration not stated) 7.95%, CCCCCc1cc(=O)oc2c(C(CCN3CCCCC3)c3ccc(OC)cc3)c(OC)cc(OC)c12 (configuration not stated) -3.75%, C[C@@]12C(=O)N(c3ccc(F)cc3)C(=O)N1[C@@H]1c3ccccc3OC[C@@H]1[C@H]2c1ccccc1 6.7%, COc1cccc2c1c(NC(=O)Nc1ccc(F)cc1F)nn2C 1.98%, COc1cccc2c1c(NC(=O)c1cc(C)on1)nn2C 2.09%, CC(=O)Nc1ccc(NC(=O)C2CCC(N3C(=O)C4C5C=CC(C6CC56)C4C3=O)CC2)cc1 (configuration not stated) 1.77%, CC(C(=O)N1CCCC1)N1CCN(S(=O)(=O)c2ccc(C(C)(C)C)cc2)CC1 (configuration not stated) 0.2%, Cc1ccc(CSCC(=O)Nc2ccccc2F)cc1 0.6%, Cc1c(NC(=O)CSCc2ccccc2)cccc1C(=O)O -0.3%, O=C(CSc1nc2ccccc2s1)N/N=C/c1ccco1 0.58%, Cn1cccc1Cc1nnc(SCC(=O)Nc2ccc3c(c2)OCCO3)n1-c1ccc(F)cc1 0.23%, Cc1ccc(C(=O)N[C@H](C(=O)OCC(=O)Nc2cccc(S(N)(=O)=O)c2)C(C)C)cc1 -0.34%, O=C(NC1CCCCC1)c1ccc(N2CCCC2=O)cc1 2.08%, Cn1ncc(Br)c1C(=O)N1CCOCC1 3.84%, CC1CCN(C(=O)COc2ccccc2F)CC1 4.04%, O=C(NCCOc1ccccc1Cl)C(=O)NCCOc1ccccc1Cl 3.63%, COC(=O)c1cc(S(=O)(=O)N2CCC(C)CC2)ccc1F 0.31%, O=C(CNC(=O)c1ccccc1F)NCCOc1ccccc1Cl 0.24%, CCN1C(=O)[C@H]2[C@@H](c3ccc(C)cc3)N3C(=O)N(c4cccc(Cl)c4)C(=O)[C@@]3(CC(C)C)[C@H]2C1=O 3.11%, N#Cc1ccc(CSc2nnc(-c3cccnc3)n2-c2ccccc2)cc1 0.49%, Cc1ccc2c(C)c(C(=O)N3CCN(c4cnccn4)CC3)oc2c1C 16.7%, Cc1ccc2c(C)c(C(=O)N3CCN(Cc4ccccn4)CC3)oc2c1C 1.72%, CC(C)N(CCO)Cc1nc(C(c2ccccc2)c2ccccc2)no1 -0.29%, Cc1c(C(=O)NCC2CCCO2)oc2ccc(Br)cc12 (configuration not stated) 3.18%, O=C(NCc1ccccc1)c1ccc(NC(=O)C2CCCO2)cc1 (configuration not stated) 0.29%, O=C1CN(C(=O)CSc2nc3ccccc3c(=O)n2Cc2ccc(F)cc2)c2ccccc2N1 16.3%, Cc1ccc(-n2c(SCC(=O)N3CC(=O)Nc4ccccc43)nc3ccccc3c2=O)cc1 3.64%, O=C(COC(=O)CNC(=O)c1ccc(Cl)cc1)NC1CCCCCC1 -0.18%, CCOCCCNC(=O)C1CCCN1C(=O)NC1CCCCC1 (configuration not stated) 1.83%, CCOC(=O)N/N=C(\C)c1cccs1 -0.75%, Nc1ccc(-c2nc3ccccc3o2)cc1 2.51%, Nc1ccc(-c2nc3ccccc3[nH]2)cc1 -0.76%, Cc1ccc(S(=O)(=O)Nc2ccc3nc(-c4cccn4C)[nH]c3c2)cc1 2.21%, O=C(Nc1ccc(S(=O)(=O)Nc2nccs2)cc1)C1CCCCC1 1.14%, O=C(NC(=S)Nc1ccc(S(=O)(=O)Nc2nccs2)cc1)C1CC1 -0.1%, O=C(c1cccc(N2C(=O)C3C4C=CC(C4)C3C2=O)c1)N1CCN(c2ccccc2F)CC1 (configuration not stated) 1.69%, O=C(c1cccc(N2C(=O)C3C4C=CC(C4)C3C2=O)c1)N1CCN(c2ccccc2)CC1 (configuration not stated) 3.62%, Cc1ccc(S(=O)(=O)NCCC(=O)NCC(c2ccc(F)cc2)N2CCOCC2)cc1 (configuration not stated) -0.75%, COc1ccc(CNC(=S)Nc2cccc(OC)c2)cc1 0.93%, CCOc1cc(S(=O)(=O)N(CC)CC)ccc1Br 0.38%, COc1ccccc1CNC(=O)CN(C)S(=O)(=O)c1ccc(Br)s1 3.3%
